Data: article PMC5540273 (PLoS ONE, 2017)

Tested on: DMPK
Details: concentration: 1 μM, replicates: in singlicate; n = 1
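Also: KINOMEscan kinase panel screen.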

Row | Structure (SMILES) | %Inh
1 | CCc1ccc(-c2ccc3c(c2)-c2nn(C)cc2S(=O)(=O)N3C)cc1 | 0%
2 | Nc1n[nH]c2ncc(-c3ccccc3)cc12 [SB-517081] | 0%
3 | Cc1nc(N(C)[C@H]2CN(C(=O)CC#N)CC[C@H]2C)c2cc[nH]c2n1 | 0%
4 | COc1ccc(-c2coc3ccc(-c4nnc(SCc5cccc(C#N)c5)o4)cc23)cc1 | 0%
5 | CCC(=O)c1c(-c2ccccc2)c2cc(Cl)ccc2c(=O)n1Cc1cc(S(C)(=O)=O)n(CCC(C)(C)O)n1 | 11%
6 | COc1cc2ncn(-c3cc(OCc4ccncc4)c(C(N)=O)s3)c2cc1OC [GSK336313] | 0%
7 | Nc1nccc2scc(-c3ccc4c(c3)CCN4C(=O)Cc3ccccc3)c12 [GSK2576924] | 0%
8 | COC(=O)c1c(-c2ccccc2)c2cc(Br)ccc2c(=O)n1Cc1ccc(S(C)(=O)=O)cc1 | 0%
9 | CCCC(=O)Nc1n[nH]c2ncc(-c3cccc4ccccc34)cc12 [SB-642057] | 0%
10 | O=C1NC(=O)C(c2ccccc2)=C1Nc1cccc(O)c1 [SB-390534] | 0%
11 | Cc1nn2c(=O)cc(N3CCOCC3)nc2n1Cc1cccc(Cl)c1Cl [GSK2342769] | 0%
12 | C[C@@H]1CC[C@H](C(=O)NC2CCCCC2)CN1c1cc(-c2ccc3c(N)n[nH]c3c2)nc(N)n1 [GSK2291363] | 0%
13 | Nc1ncnc2c1ncn2-c1cccc2ccccc12 [SKF-97184] | 0%
14 | COc1cc2ncn(-c3cc(OCc4ccncc4Br)c(C(N)=O)s3)c2cc1OC [GW854278] | 3%
15 | COc1cc2ncn(-c3cc(OCCCc4ccccc4)c(C(N)=O)s3)c2cc1OC [GSK205189] | 0%
16 | O=C(Nc1n[nH]c2nc(-c3ccccc3)c(Cl)cc12)C1CC1 [SB-734909] | 0%
17 | COc1ccc(-c2cc3c(C)nc(N)nc3n([C@H]3CC[C@H](OCCO)CC3)c2=O)cn1 | 8%
18 | CCC(=O)c1c(-c2ccccc2)c2cc(Cl)ccc2c(=O)n1Cc1ccc(C(=O)O)cc1 | 0%
19 | Cc1nnc(-c2ccc(C)c(-c3ccc(C(=O)O)cc3)c2)o1 [GW608005] | 0%

Row | Structure (SMILES) | %Inh
20 | Cc1ccccc1COc1cc(-n2cnc3cc(Cl)ccc32)sc1C(N)=O [GW813349] | 0%
21 | Cc1ccc(Oc2ccc(Nc3ncnc4cc[nH]c34)cc2C)cn1 | 0%
22 | CCCNC(=O)Nc1ccc(Oc2ncnc3ccn(C)c23)cc1 | 0%
23 | COc1cc(Nc2nccc(N3CCC(NC(=O)C4COc5ccccc5O4)C3)n2)cc(OC)c1OC (centres unmarked) [GSK1379761] | 0%
24 | COc1cc2ncn(-c3cc(OCc4ccc(S(C)(=O)=O)cc4)c(C(N)=O)s3)c2cc1OC [GW869979] | 0%
25 | COc1cc(Nc2ccnc3ccc(C(F)(F)F)cc23)cc(OC)c1OC [GW577382] | 0%
26 | O=C(Nc1n[nH]c2cc(-c3ccccc3F)ccc12)C1CC1 [SB-733371] | 0%
27 | COC(=O)c1c(-c2ccccc2)c2cc(C)ccc2c(=O)n1Cc1ccccc1 | 0%
28 | FC(F)(F)c1ccc(-c2ncn(CCCN3CCOCC3)c2-c2ccncc2)cc1 [SB-217780] | 28%
29 | Cl.NS(=O)(=O)c1cccc(Nc2cc(-c3ccc(F)cc3)n[nH]2)c1 [GW824645] | 1%
30 | COc1cccc(C2=C(N(C)c3ccccc3)C(=O)NC2=O)c1 [SB-334865] | 0%
31 | Cn1c(=O)c(F)c(Nc2ccc(I)cc2F)c2c(=O)n(OC[C@H](O)CO)cnc21 | 17%
32 | Fc1cccc(CSc2nnc(-c3ccc4c(c3)CCO4)o2)c1 | 0%
33 | Nc1ncnc2c1ncn2-c1cccc(F)c1 [SKF-97560] | 0%
34 | COc1cc(OC)cc(-c2cc3cnc(N)nc3nc2NC(=O)NC(C)(C)C)c1 | 16%
35 | CCc1nc(-c2cccc(C)c2)c(-c2ccncc2)s1 | 0%
36 | COc1ccc(Nc2nccc(N3CCC(NS(=O)(=O)c4ccc(NC(C)=O)cc4)C3)n2)cc1 (centres unmarked) [GSK1379729] | 0%
37 | COc1ccc(-n2cnc3c(N)ncnc32)cc1 [SKF-97236] | 6%

Tested on: T1, DRAK1
T1 construct: gene STK17A
Details: concentration: 1 μM, replicates: in singlicate; n = 1

Row | Structure (SMILES) | %Inh
38 | CCc1ccc(-c2ccc3c(c2)-c2nn(C)cc2S(=O)(=O)N3C)cc1 | 0%
39 | Nc1n[nH]c2ncc(-c3ccccc3)cc12 [SB-517081] | 34%
40 | Cc1nc(N(C)[C@H]2CN(C(=O)CC#N)CC[C@H]2C)c2cc[nH]c2n1 | 0%
41 | COc1ccc(-c2coc3ccc(-c4nnc(SCc5cccc(C#N)c5)o4)cc23)cc1 | 2%
42 | CCC(=O)c1c(-c2ccccc2)c2cc(Cl)ccc2c(=O)n1Cc1cc(S(C)(=O)=O)n(CCC(C)(C)O)n1 | 14%
43 | COc1cc2ncn(-c3cc(OCc4ccncc4)c(C(N)=O)s3)c2cc1OC [GSK336313] | 0%
44 | Nc1nccc2scc(-c3ccc4c(c3)CCN4C(=O)Cc3ccccc3)c12 [GSK2576924] | 1%
45 | COC(=O)c1c(-c2ccccc2)c2cc(Br)ccc2c(=O)n1Cc1ccc(S(C)(=O)=O)cc1 | 3%
46 | CCCC(=O)Nc1n[nH]c2ncc(-c3cccc4ccccc34)cc12 [SB-642057] | 0%
47 | O=C1NC(=O)C(c2ccccc2)=C1Nc1cccc(O)c1 [SB-390534] | 5%
48 | Cc1nn2c(=O)cc(N3CCOCC3)nc2n1Cc1cccc(Cl)c1Cl [GSK2342769] | 0%
49 | C[C@@H]1CC[C@H](C(=O)NC2CCCCC2)CN1c1cc(-c2ccc3c(N)n[nH]c3c2)nc(N)n1 [GSK2291363] | 20%
50 | Nc1ncnc2c1ncn2-c1cccc2ccccc12 [SKF-97184] | 7%
51 | COc1cc2ncn(-c3cc(OCc4ccncc4Br)c(C(N)=O)s3)c2cc1OC [GW854278] | 4%
52 | COc1cc2ncn(-c3cc(OCCCc4ccccc4)c(C(N)=O)s3)c2cc1OC [GSK205189] | 0%
53 | O=C(Nc1n[nH]c2nc(-c3ccccc3)c(Cl)cc12)C1CC1 [SB-734909] | 0%
54 | COc1ccc(-c2cc3c(C)nc(N)nc3n([C@H]3CC[C@H](OCCO)CC3)c2=O)cn1 | 16%
55 | CCC(=O)c1c(-c2ccccc2)c2cc(Cl)ccc2c(=O)n1Cc1ccc(C(=O)O)cc1 | 0%
56 | Cc1nnc(-c2ccc(C)c(-c3ccc(C(=O)O)cc3)c2)o1 [GW608005] | 0%

Row | Structure (SMILES) | %Inh
57 | Cc1ccccc1COc1cc(-n2cnc3cc(Cl)ccc32)sc1C(N)=O [GW813349] | 0%
58 | Cc1ccc(Oc2ccc(Nc3ncnc4cc[nH]c34)cc2C)cn1 | 0%
59 | CCCNC(=O)Nc1ccc(Oc2ncnc3ccn(C)c23)cc1 | 0%
60 | COc1cc(Nc2nccc(N3CCC(NC(=O)C4COc5ccccc5O4)C3)n2)cc(OC)c1OC (centres unmarked) [GSK1379761] | 0%
61 | COc1cc2ncn(-c3cc(OCc4ccc(S(C)(=O)=O)cc4)c(C(N)=O)s3)c2cc1OC [GW869979] | 0%
62 | COc1cc(Nc2ccnc3ccc(C(F)(F)F)cc23)cc(OC)c1OC [GW577382] | 0%
63 | O=C(Nc1n[nH]c2cc(-c3ccccc3F)ccc12)C1CC1 [SB-733371] | 0%
64 | COC(=O)c1c(-c2ccccc2)c2cc(C)ccc2c(=O)n1Cc1ccccc1 | 0%
65 | FC(F)(F)c1ccc(-c2ncn(CCCN3CCOCC3)c2-c2ccncc2)cc1 [SB-217780] | 15%
66 | Cl.NS(=O)(=O)c1cccc(Nc2cc(-c3ccc(F)cc3)n[nH]2)c1 [GW824645] | 0%
67 | COc1cccc(C2=C(N(C)c3ccccc3)C(=O)NC2=O)c1 [SB-334865] | 0%
68 | Cn1c(=O)c(F)c(Nc2ccc(I)cc2F)c2c(=O)n(OC[C@H](O)CO)cnc21 | 0%
69 | Fc1cccc(CSc2nnc(-c3ccc4c(c3)CCO4)o2)c1 | 27%
70 | Nc1ncnc2c1ncn2-c1cccc(F)c1 [SKF-97560] | 20%
71 | COc1cc(OC)cc(-c2cc3cnc(N)nc3nc2NC(=O)NC(C)(C)C)c1 | 0%
72 | CCc1nc(-c2cccc(C)c2)c(-c2ccncc2)s1 | 0%
73 | COc1ccc(Nc2nccc(N3CCC(NS(=O)(=O)c4ccc(NC(C)=O)cc4)C3)n2)cc1 (centres unmarked) [GSK1379729] | 0%
74 | COc1ccc(-n2cnc3c(N)ncnc32)cc1 [SKF-97236] | 43%
